Out of some 350,000 compounds screened, about 31,000 (8.9%) were called active. Inconclusive results (about 15%) are left out. The call rests on the fitted dose curve; in most records, active means well fitted inhibition curve with a large enough effect; inconclusive means small, poorly fitted or top-dose-only effect; inactive means no such curve, though single readings can be large or run the other way. For the sample, actives were picked, then their nearest neighbours and some compounds at random.
Each compound was assayed against Histone-lysine N-methyltransferase EHMT2 (Homo sapiens) (UniProt Q96KQ7) (assay: qHTS Assay for Inhibitors of Histone Lysine Methyltransferase G9a). Settings: G9a H3K9 monomethylation, AlphaScreen, 2 h; series mostly up to 59 µM.
Summary of the method: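 Readings reflect AlphaScreen signal from monomethyl-H3K9 antibody detection. HMT at 20 nM; substrate b-H3K9 500 nM; cofactor SAM 20 uM; 2 h RT reaction; compounds tested as titrations in qHTS with 15 min preincubation.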
Further: nearly all actives have a fitted effect of over 75% in size.
On the % scale 0 is the no-effect control and ±100 the full control effect; potency means the concentration at half of the fitted maximal effect.

Sequence of Histone-lysine N-methyltransferase EHMT2 (Homo sapiens) (Q96KQ7 913-1193 limits assumed): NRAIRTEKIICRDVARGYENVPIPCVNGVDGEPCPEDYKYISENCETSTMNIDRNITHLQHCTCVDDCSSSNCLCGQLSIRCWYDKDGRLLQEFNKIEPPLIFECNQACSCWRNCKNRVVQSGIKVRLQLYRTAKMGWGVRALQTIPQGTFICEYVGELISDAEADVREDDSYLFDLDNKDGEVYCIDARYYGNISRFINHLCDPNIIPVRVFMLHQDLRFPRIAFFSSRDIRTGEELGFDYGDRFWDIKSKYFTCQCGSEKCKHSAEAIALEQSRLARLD

Potency, active:
CCOc1cccc2c1N[C@@H](c1ccc(C(=O)O)cc1)[C@H]1CC=C[C@@H]21 4.47 µM, C=CCn1c(-c2sc(-c3ccccc3)nc2C)n[nH]c1=S 3.16 µM, O=C(C[n+]1cc(Br)cc2ccccc21)c1ccc(F)cc1 50.1 µM, COc1ccc(Nc2nc(-c3ccccc3)cs2)cc1 12.6 µM, CN(C)c1ccc(C(CC(=O)O)C(=O)O)cc1 (centres undefined) 56.2 µM, CCN(CC)CCN1C(=O)C2C(C(=O)Nc3ccc(Br)cc3)C3C=CC2(O3)C1C(=O)NC1CCCCC1 (centres undefined) 50.1 µM, CCOC(=O)CSc1ccccn1 39.8 µM, CNC(=O)c1c(NC(NC(=O)c2ccco2)C(=O)c2ccc(Cl)cc2)sc2c1CCCC2 (centres undefined) 11.2 µM, COc1cc(Br)c(-c2sc(Nc3ccccc3)n[n+]2-c2ccccc2)cc1OC 28.2 µM, CC1(C)Cc2c(sc(NC(=O)C(=O)N3CCOCC3)c2C#N)CO1 35.5 µM, CCc1cccc2c(C=C(C#N)C#N)cn(CC(=O)N3CCCCC3)c12 44.7 µM, C=CCn1c(-c2ccc3[nH]c(C)c(C)c3c2)n[nH]c1=S 1 µM, COC(=O)C1=C(NC(=O)C(C)(C)C)CCS1 1.41 µM, CCC1C/C(=C/c2cccs2)C(=O)/C(=C/c2cccs2)C1 (centres undefined) 39.8 µM, Oc1ccc(N=Nc2nccs2)c(O)c1 44.7 µM, COc1ccc(Cl)cc1NC(=O)CNc1ccccc1F 79.4 µM, Cc1ccc2nc(N(CCN(C)C)C(=O)C3=COCCO3)sc2c1 79.4 µM, c1ccc(C2=Nc3cccc4cccc(c34)N2)cc1 8.91 µM, Oc1ccc(N2CCN(C(=S)NCc3ccccc3)CC2)cc1 10 µM, Cc1ccn2cc(-c3nonc3C)cc2c1 10 µM, CCn1c(C(C)NC(=O)c2ccc(C)cc2)n[nH]c1=S (centres undefined) 39.8 µM

Potency, inactive:
COc1ccc(-c2cn3c(n2)sc2cc(C(=O)Nc4ccc(F)cc4)ccc23)cc1, C=CCc1c(C)nc2cc(-c3ccccc3)[nH]n2c1=O, COc1ccc(/C(C)=N\NC(=O)c2ccc(-c3ccccc3)cc2)c(F)c1, CCn1cc(C(=O)NCc2ccc(C)cc2)c(=O)c2cc(S(=O)(=O)N3CCc4ccccc4C3)ccc21, COc1ccccc1NC(=O)CSc1oc(-c2ccco2)nc1S(=O)(=O)c1ccc(Br)cc1, COc1cccc(NC(=S)NCc2ccco2)c1, CCC1(C)Cc2c(sc3nc(SC)nc(N)c23)CO1 (centres undefined), CCOC(=O)CNC(=O)c1nn(-c2cccc(OC)c2)c(=O)c2ccccc12, O=C(NNC(=O)C1CCCC1)c1ccc(F)cc1, COC(=O)c1ccc(CSc2ccc3nnc(-c4ccccc4)n3n2)o1, COc1ccccc1OCC(O)CN1CCOCC1 (centres undefined), COC(=O)c1ccccc1NC(=O)c1cncc(Br)c1, CCOC(=O)c1c(C)[nH]c(CCC(=O)NCCCN2CCN(c3cccc(Cl)c3)CC2)c1C, NS(=O)(=O)c1cc(C(=O)OCC(=O)NNC(=O)c2ccccc2)ccc1Cl, COc1ccc2c(CNCCc3ccccc3C)c(C(=O)O)n(Cc3ccccc3C)c2c1, O=C(c1ccc(F)cc1)N1CCC(C(=O)N2CCN(S(=O)(=O)c3ccccc3Br)CC2)CC1, Cc1cc(C(=O)N/N=C/c2ccc(N3CCOCC3)cc2)c(C)o1, O=C(NC1(C(F)(F)F)N=C(c2ccccc2)N(C2CCCCC2)C1=O)c1ccccc1F (centres undefined), CCc1ccc(NC(=O)C2CCCN2S(=O)(=O)c2ccc3nc(-c4ccccc4)[nH]c3c2)cc1 (centres undefined), C/C(=N/OC(=O)c1ccc(Br)cc1)c1ccc(C)cc1, O=C(CNc1ccccc1N1CCCC1=O)Nc1cc(Cl)ccc1-n1cncn1, COc1cccc(-c2cc(C(=O)Nc3ccc(C)cc3)[nH]n2)c1, Cc1cc(C)c(NC(=O)CCc2c(C)nc3c(c(C)nn3C(C)(C)C)c2C)c(C)c1, COc1ccc(-c2cc(-c3ccc(F)cc3)nc3c2COc2ccccc2-3)cc1, CCC(=O)Nc1nnc(S(=O)(=O)N(CC(C)C)c2ccccc2)s1, Cc1ccccc1NC(=O)Cn1c(=O)n(CCc2ccccc2)c(=O)c2ccccc21, CCOc1cc(/C=N/NC(=O)c2cccc(S(=O)(=O)N3CCOCC3)c2)ccc1OCC(=O)N(C)C, COc1cccc(OCCn2c(-c3ccc(Br)cc3)nc3ccccc3c2=O)c1, Cc1ccc(N(CC(=O)NCc2ccc(Cl)cc2)S(=O)(=O)N(C)C)cc1, CCOC(=O)C1=C(c2ccccc2)Nc2ncnn2C1c1ccc(Cl)cc1 (centres undefined), O=C(NC(c1ccccc1)c1ccccc1)N1CCN(CCO)CC1, CCOC(=O)CN1C(=O)C(O)(CC(=O)c2ccccn2)c2ccccc21 (centres undefined), COc1ccc(CNC(=O)C(=O)N2CCC3(CC2)OCCN3S(=O)(=O)c2ccc(C)cc2)cc1, CC(C)Sc1oc(-c2cccs2)nc1S(=O)(=O)c1ccc(Cl)cc1, O=C(c1cc(S(=O)(=O)N2CCOCC2)ccc1Cl)N1CCOCC1, O=C(CN1CCN(S(=O)(=O)c2ccc(F)cc2)CC1)Nc1ccccc1F, CCc1ccccc1OCC(=O)Nc1ccc2c(c1)OCCO2, CCc1ccc(CNC(=O)c2ccc(CS(=O)c3ccc(Br)cc3)o2)cc1 (centres undefined), Cn1c(SCC(=O)N2CCCc3ccccc32)ncc(C(=O)Nc2ccc(F)cc2)c1=O, CCOCCCNC(=O)C(NC(=O)CNC(=O)c1ccccc1)c1ccc(C)cc1 (centres undefined), CCC(=O)N1CCc2cc(S(=O)(=O)NC(Cc3ccccc3)C(=O)NCc3ccc(C)cc3)ccc21 (centres undefined), COc1ccc(NC(=O)CSc2nnc(C3CC3)n2C)cc1S(=O)(=O)N1CCCCC1, COc1ccc(CCN2C(=O)c3oc4cc(C)cc(C)c4c(=O)c3C2c2ccccc2F)cc1OC (centres undefined), O=C(c1cccc([N+](=O)[O-])c1)N1CCN(C(=O)c2ccco2)CC1, COc1ccc(/C=C/C(=O)c2ccc(OC)cc2O)cc1, CC(=O)NNc1cc(=O)c2c(=O)n(C)c(=O)n(C)c2[nH]1, CC1=C(C(N)=O)C(c2ccc(Br)cc2)n2ncnc2N1 (centres undefined), Cc1ccc(-c2nnc(SCc3ccccc3C)o2)cc1, COc1ccc(-n2nnc(-c3nsc(NC(=O)c4ccc(C)c(C)c4)n3)c2C)cc1Cl, CCCCN(CC)CCCNC(=O)c1nn(C)c2c1CSc1ccccc1-2, Cc1nn(-c2nc(-c3ccccc3)cc(C(F)(F)F)n2)c(C)c1Cl, COC(=O)c1ccccc1NC(=O)c1cnn(-c2ccc(F)cc2)c1-n1cccc1, O=C(O)c1cc(S(=O)(=O)N(Cc2ccccc2)c2ccccc2)ccc1Cl, O=C(CNC(=O)c1cccnc1)N/N=C/c1cccnc1, O=C(c1ccccc1)c1ccc(OC(=O)N2CCCC2)cc1, Cc1c(Cl)cccc1NC(=O)Cn1cc(C(=O)c2cccs2)c2ccccc21, COc1ccccc1CC(=O)Nc1ccc(S(=O)(=O)N2CCCC2)cc1, O=C(CC1C(=O)N(c2ccccc2)C(=O)N1CCc1cccs1)Nc1ccc(F)cc1 (centres undefined), COc1ccccc1Nc1cc(C(=O)NCCCN(C)C2CCCCC2)c2ccccc2n1, CC(C)c1ccc(NC(=O)c2ccc3c(O)c(S(=O)(=O)c4ccccc4)c(=O)[nH]c3c2)cc1, Cc1c(C(=O)NCc2ccccc2Br)oc2ccc3c(c12)C(=O)CC(C)(C)O3, COc1cc(OC)c(-n2c(C)cc(C=O)c2C)cc1Cl, CN(CC(=O)NCc1ccncc1)S(=O)(=O)c1ccc(Br)cc1

activity, negative = inhibition, inactive:
CN1C(=O)c2cccc3c(N)ccc(c23)C1=O -11.1% [at 2.33 µM], COc1ccccc1NC(=S)N1CCN(c2ccc(F)cc2)CC1 -4.21% [at 0.501 µM], Cc1ccc(S(=O)(=O)N2CCN(C(=O)N3CCOCC3)CC2)c(C)c1 11.4% [at 102 µM], COc1ccc(NC(=O)CSc2nc(C)cs2)cc1 9.68% [at 102 µM], CC(CN1CCOCC1)OC(=O)c1ccc(C(C)(C)C)cc1 (centres undefined) 6.26% [at 0.501 µM], COc1ccc(CN2CCCCC2C)cc1OC (centres undefined) 4.38% [at 102 µM], CCCCN1C(=O)C(C)=C(C)C1OCCc1ccc(OC)c(OC)c1 (centres undefined) -12% [at 0.501 µM], CCc1ccc(NC(=O)CSc2nnc(-c3cnccn3)n2Cc2ccco2)cc1 -31.5% [at 12.7 µM], O=C(CC1C(=O)NCCN1Cc1ccc(-c2ccccc2)cc1)NCC1CCOCC1 (centres undefined) -23.9% [at 102 µM], CCOC(=O)C(C)N(c1ccccc1Cl)S(C)(=O)=O (centres undefined) 25.6% [at 12.7 µM], CCOc1ccc(NC(=O)CN(C)C(=O)CCSc2ccc(F)cc2)cc1OCC 21% [at 12.7 µM], CC(CCN1CCN=C1N(C)C)c1ccccc1 (centres undefined) 11.1% [at 2.33 µM], COc1ccc(CCc2nc(-c3cccs3)no2)cc1 181% [at 102 µM], CN(C(=O)CN1C(=O)NC(C)(CCc2ccccc2)C1=O)c1ccccc1 (centres undefined) -6.99% [at 102 µM], CC1CN(C(=S)Nc2ccc(S(N)(=O)=O)cc2)CC(C)O1 (centres undefined) 38.7% [at 102 µM]

From PubChem BioAssay AID504332 (National Center for Advancing Translational Sciences (NCATS), 2011)
